Consider 44 compounds from PubChem BioAssay AID1851 (National Center for Advancing Translational Sciences (NCATS), 2009).

Several values for one entry are separate records, joined by “and”; a condition that tells them apart may be missing. Equal values may be shown once. Among all 16,000 compounds or so, about 2,600 (16%) were called active. Another 20% or so got no clear call; they are omitted. The entries come from a sample that favours actives as a whole. Unmarked numbers belong to inactive results. Calls come from the whole dose curve; as a rule, active = well fitted curve in the direction sought with a large enough effect; inconclusive = small, poorly fitted or top-dose-only effect, or effect the other way; inactive = no such curve, though single readings can be large or run the other way.

What is called AC50 is the midpoint of the concentration-response curve, whichever way the signal moves.
% is set by controls: 0 for no effect and ±100 for the full control effect.

Cytochrome P450 2D6 (Homo sapiens), sequence (P10635 whole entry, looked up): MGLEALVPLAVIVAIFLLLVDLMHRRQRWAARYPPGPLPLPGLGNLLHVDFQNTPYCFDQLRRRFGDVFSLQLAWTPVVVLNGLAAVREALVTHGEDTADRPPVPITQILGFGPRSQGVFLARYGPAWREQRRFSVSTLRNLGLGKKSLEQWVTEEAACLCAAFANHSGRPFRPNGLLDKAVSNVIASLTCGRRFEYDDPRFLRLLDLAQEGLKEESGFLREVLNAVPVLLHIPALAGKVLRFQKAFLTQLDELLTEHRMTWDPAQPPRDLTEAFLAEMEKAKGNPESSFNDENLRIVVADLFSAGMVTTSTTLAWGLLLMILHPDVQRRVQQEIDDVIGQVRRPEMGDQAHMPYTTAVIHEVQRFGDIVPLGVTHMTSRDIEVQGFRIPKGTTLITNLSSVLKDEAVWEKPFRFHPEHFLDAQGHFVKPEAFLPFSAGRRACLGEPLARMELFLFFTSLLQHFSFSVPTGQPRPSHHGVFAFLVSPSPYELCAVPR

This assay has as its target Cytochrome P450 2D6 (Homo sapiens) (UniProt P10635). The experiment in a line: Cytochrome panel assay with activity outcomes. The settings on record: recombinant CYP, pro-luciferin dealkylation, luminescence, p450-cyp2d6; series mostly up to 57.1 µM; activity, negative = inhibition: at the top concentration.
As to `Cc1ccc2c(c1)C1CN(C)CCC1N2C(=O)Nc1cccc(Cl)c1` (centres undefined), the AC50 was 1 µM (active).

In the case of `O=C(O)CS(=O)(=O)C(c1ccccc1)c1ccccc1`, the activity, negative = inhibition is 8.36% [at 11.4 µM].

Turning to `CC12CN3CC(C)(CN(C1)C31CCSCC1)C2=O`, the AC50 result was “inactive”.

`O=C(c1ccncc1)N1CCC2(CC1)CN(Cc1ccccc1)C2`: the half-maximal activity concentration (AC50) was 6.31 µM (active).

For the compound `Cc1cc(C)nc(NC2=NCCS2)n1`, the “activity, negative = inhibition” value was 1.02%.

Turning to `C#C[C@@]1(O)CC[C@@H]2[C@@H]3CCC4=CC(=O)CC[C@@]4(C)[C@H]3CC[C@]21C`, the activity, negative = inhibition was 3.54% [at 25.6 µM].

As to `Oc1ccc2c3c1O[C@H]1c4c(c5ccccc5n4Cc4ccccc4)C[C@]4(O)[C@H](C2)N(CC2CC2)CC[C@@]314`, the “activity, negative = inhibition” value was -5.11%.

Take `O=[As](O)(O)c1ccc2nc3cc([As](=O)(O)O)ccc3nc2c1`: the activity, negative = inhibition is 14.5% [at 11.4 µM].

Turning to `Nc1nc(N)c2nc(CNc3ccc(C(=O)N[C@H](CCC(=O)O)C(=O)O)cc3)cnc2n1`, the “activity, negative = inhibition” value was -1.59%.

Consider `C[C@@H]1O[C@@H](O[C@H]2C[C@@H](O)[C@]3(CO)[C@@H]4[C@@H](O)C[C@]5(C)[C@H]([C@@H]6COC(=O)C6)CC[C@@]5(O)[C@H]4CC[C@@]3(O)C2)[C@H](O)[C@H](O)[C@@H]1O`, for which the “activity, negative = inhibition” value was 3.18%.

In the case of `CCc1ccccc1NC(=O)NC1CC2CCC(C1)N2Cc1cccs1` (centres undefined), the AC50 is 6.31 µM (active).

On to `CC1=C2C(=O)[C@@H]3[C@@H](CC=C4C[C@@H](O)CC[C@@]43C)[C@H]2CC[C@@]12O[C@H]1C[C@H](C)CN[C@H]1[C@@H]2C`, for which the activity, negative = inhibition is 9.41% [at 11.4 µM].

As for `Nc1nc(N)c(N=Nc2ccc([As](=O)(O)O)cc2)c(=O)[nH]1`, the activity, negative = inhibition was 13.1% [at 11.4 µM].

As for `CN(C(=O)Cc1ccc(Cl)c(Cl)c1)[C@@H](CN1CCCC1)c1cccc(OCC(=O)O)c1`, the “activity, negative = inhibition” value is 0.96%.

With `C[C@@H]1O[C@@H](O[C@H]2C[C@@H](O)[C@]3(CO)[C@@H]4[C@@H](O)C[C@]5(C)[C@H](C6=CC(=O)OC6)CC[C@@]5(O)[C@H]4CC[C@@]3(O)C2)[C@H](O)[C@H](O)[C@@H]1O`, the “activity, negative = inhibition” value was -5.79%.

On to `N[C@@H](CP(=O)(O)O)C(=O)O`, for which the “activity, negative = inhibition” value was -1.79% [at 11.4 µM].

As to `CNC(C)Cc1ccccc1Sc1ccc(O)cc1` (centres undefined), the AC50 is 3.16 µM (active).

For `CCN1CCC2(CC1)NC(CO)(CO)CO2`, the “activity, negative = inhibition” value was 10.6%.

With `CCCCN1C(=O)/C(=C/c2ccc(N(C)C)cc2)C(=O)N(Cc2ccco2)C1=O`, the “activity, negative = inhibition” value was 2.94%.

Regarding `C=CCN1C(=O)NC(=O)/C(=C/c2cccn2C)C1=O`, the “activity, negative = inhibition” value was 26.3%.

On to `CC(C)NC(=O)N1CCCC2(CCN(C(=O)Oc3ccccc3)CC2)C1`, for which the “activity, negative = inhibition” value is 0.403%.

Take `O=C(O)[C@@H](O)[C@@H](O)[C@@H]1[O][Sb][O][C@@H]1CO`: the “activity, negative = inhibition” value was 12.5% [at 11.4 µM].

For `O=C(CCCN1CCC2(CC1)C(=O)N(Cc1cccc(F)c1)CN2c1ccccc1)c1ccc(F)cc1`, the AC50 was 3.16 µM (active).

With `CC[C@H](C)[C@@H]1O[C@]2(CC[C@@H]1C)C[C@H]1C[C@H](CC=C(C)[C@@H](O[C@@H]3C[C@H](OC)[C@H](O[C@@H]4C[C@H](OC)[C@H](O)[C@H](C)O4)[C@H](C)O3)[C@@H](C)C=CC=C3CO[C@@H]4[C@@H](O)C(C)=C[C@@H](C(=O)O1)[C@]34O)O2`, the activity, negative = inhibition was -16.5% [at 25.6 µM].

For the compound `CSCC[C@@H](N)P(C)(=O)O`, the activity, negative = inhibition is 3.31% [at 11.4 µM].

For the compound `O=C(O)C(=O)Cc1ccc2c(c1)OCO2`, the activity, negative = inhibition was -12.2% [at 11.4 µM].

On to `Cc1ccc(C2(c3ccc(C)c(O)c3C)CCN(C)CC2)c(C)c1O`, for which the activity, negative = inhibition is -18.9% [at 11.4 µM].

As to `COC(=O)[C@H]1[C@H](c2ccccc2)C(=O)[C@@]2(O)c3ccccc3O[C@@]12c1ccccc1`, the “activity, negative = inhibition” value is 1.53% [at 11.4 µM].

Turning to `O=C(Oc1ccccc1)N1CCC[C@@]2(CCN(C(c3ccccc3)c3ccccc3)C2)C1`, the AC50 was 5.01 µM (active).

Turning to `Cn1cccc1CNCCc1ccccc1`, the AC50 was 2.51 µM (active).

In the case of `COC1=C(C)C(=O)c2c(c(COC(N)=O)c3n2C[C@@H]2[C@@H]3N2C)C1=O` (some centres undefined), the concentration at half-maximal activity (AC50) is 1.58 µM (active).

Consider `CN1C[C@H](C(=O)N[C@@]2(C)O[C@@]3(O)[C@H]4CCCN4C(=O)[C@@H](Cc4ccccc4)N3C2=O)C=C2c3cccc4[nH]cc(c34)C[C@@H]21`, for which the activity, negative = inhibition was -1.39% [at 11.4 µM].

On to `CCOC(=O)c1[nH]c(C)c(C(=O)N2CCC3(CC2)OCCO3)c1C`, for which the “activity, negative = inhibition” value was 8.23%.

With `CNC[C@H](O)c1ccc(O)c(OC)c1`, the activity, negative = inhibition was -1.02% [at 25.6 µM].

Consider `CCCCn1c(O)c(C=NCCN2CCCCC2)c(=O)[nH]c1=O`, for which the “activity, negative = inhibition” value was -3.07%.

Regarding `c1ccc([C@H]2CNCc3ccccc32)cc1`, the concentration at half-maximal activity (AC50) was 5.01 µM (active).

As for `CC(=O)[C@@H]1CC[C@@H]2[C@@H]3CC=C4C[C@H](OS(=O)(=O)O)CC[C@@]4(C)[C@H]3CC[C@]21C`, the “activity, negative = inhibition” value was -8.1%.

For the compound `C[C@@H](Cc1ccccc1)NCCC(c1ccccc1)c1ccccc1`, the AC50 was 0.01 µM (active).

As for `NO`, the “activity, negative = inhibition” value is 1.31%.

For `c1ccc2c(c1)[I+]c1ccccc1-2`, the half-maximal activity concentration (AC50) is 3.98 µM (active) and 794 nM (active).

`C[C@@H](Cc1ccc(OCC(=O)O)cc1)NC[C@H](O)c1cccc(Cl)c1`: the half-maximal activity concentration (AC50) is 25.1 µM (active).

As for `C[C@@H]1O[C@H](OC2[C@@H](O)[C@H](O)C(O)[C@H](O)[C@H]2O)[C@@H](N)C[C@@H]1N=C(N)C(=O)O` (some centres undefined), the “activity, negative = inhibition” value is 3.95% [at 11.4 µM].

As for `CC(C)[C@@]1(NC(=O)[C@@H]2C[C@H]3c4cccc5[nH]cc(c45)C[C@@H]3N(C)C2)O[C@]2(O)[C@H]3CCCN3C(=O)[C@H](Cc3ccccc3)N2C1=O`, the “activity, negative = inhibition” value is -17.6% [at 25.6 µM].

Turning to `c1ccc(N2CC3(CCNCC3)C2)cc1`, the AC50 entry is “inactive”.
